Source: PubChem BioAssay
Hits are enriched below; roughly 3.3% of the tested compounds scored in any of these assays.
PI5P4Ka inh = PI5P4K alpha (human) kinase inhibition | PI5P4Kalpha enzyme, ADP-Glo luminescence, 60 min; active compounds read low | hit rate 1.2% among 330,000 | P48426 | AID 652105 | max response, %; active = max response of -50% or lower; inconclusive = between -30% and -50%; inactive = -30% or higher; note: value at the top dose of about 77 µM
Target sequence (P48426 whole entry, looked up): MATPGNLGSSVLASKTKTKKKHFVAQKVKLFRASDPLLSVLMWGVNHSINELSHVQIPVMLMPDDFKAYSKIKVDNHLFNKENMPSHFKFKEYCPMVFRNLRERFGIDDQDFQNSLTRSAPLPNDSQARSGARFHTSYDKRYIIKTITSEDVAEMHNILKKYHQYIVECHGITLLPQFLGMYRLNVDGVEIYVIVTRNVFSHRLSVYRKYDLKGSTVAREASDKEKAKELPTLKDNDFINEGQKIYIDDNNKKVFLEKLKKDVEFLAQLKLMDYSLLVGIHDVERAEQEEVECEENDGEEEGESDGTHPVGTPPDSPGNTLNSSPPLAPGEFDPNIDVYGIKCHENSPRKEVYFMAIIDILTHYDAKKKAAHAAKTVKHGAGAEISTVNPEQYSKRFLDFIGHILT
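ADP-Glo luminescence end-point read after a 60 min room-temperature kinase reaction of PI5P4Kalpha plus substrate, initiated with ATP at 5 microM final. Buffer: 0.038 M HEPES pH 7.4, EGTA, 0.1% CHAPS, 5% DMSO.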
PLK1 PBD inh = inhibitors of human PLK1 polo-box domain binding. P53350. Plk1 PBD binding of FITC phosphopeptide, fluorescence polarization. Potency, µM, inactives show max response, negative = inhibition, hits mostly inhibitors. hit rate 2.8% among 360,000. AID 720504; note: potency is the fitted concentration of half-maximal effect; series mostly up to about 57 µM; nearly all actives have a fitted effect of over 65% in size
WRN helicase inh = inhibitors of human WRN helicase; Potency, µM (highest dose often 114 µM), for the others: at the top dose activity change, negative = inhibition, most hits filed as inhibitors; hit rate 0.46% among 360,000; AID 651768; Q14191; WRN helicase unwinding, fluorescent forked duplex, kinetic; note: potency is the fitted concentration of half-maximal effect; nearly all actives have a fitted effect of over 55% in size
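Kinetic fluorescence helicase assay: unwinding of a quenched forked DNA duplex (100 nM final) with 2 mM ATP final raises red fluorescence (525/598 nm). Compounds sat 15 min at room temperature with 20 nM WRN beforehand.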
USP1-UAF1 inh = inhibitors of human USP1/UAF1 deubiquitinase; recombinant USP1/UAF1, Ub-Rhodamine cleavage fluorescence; Potency, µM (series often up to 57.1 µM), for the others: top-dose activity change, negative = inhibition, actives largely listed as inhibitors; hit rate 0.23% among 390,000; note: potency is the fitted concentration of half-maximal effect; nearly all actives have a fitted effect of over 60% in size
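1 nM enzyme complex + cpd, 15 min RT; start with Ub-Rho 150nM final; kinetic fluorescence ex 480/em 540, 6 reads q60 s. Buffer 50mM HEPES pH 7.8, 0.5mM EDTA, 0.1 mg/ml BSA, 1mM TCEP, 0.01% Tween-20.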
USP2a inh = inhibitors of human ubiquitin-specific protease USP2a. USP2 core, Ub-CHOP2 coupled fluorogenic reporter, 485/531. Potency, µM (highest dose often 38.3 µM), inactives show at the top dose activity change, negative = inhibition, usual class: inhibitors. hit rate 0.01% among 330,000. AID 463254;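 note: potency is the fitted concentration of half-maximal effect; plate controls were DMSO wells for no effect and full inhibition by NEM control for full effect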
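Deubiquitinase activity read as fluorescence (485/531 nm) after Ub-CHOP2 cleavage activates the enterokinase reporter on its substrate; USP2 core 10nM, Ub-CHOP2 and substrate 25nM each, 30min compound preincubation then 60min RT; data normalized to NEM, curves fitted.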
Numbers without * were called inactive; u = inconclusive; x = not tested or not shown; [ ] = remark or other dose. Unless noted, calls come from the whole dose curve; as a rule, active = well fitted curve in the direction sought with a large enough effect; inconclusive = small, poorly fitted or top-dose-only effect, or another doubt; inactive = no such curve, though single readings can be large; an effect the other way counts as inactive or inconclusive. Unless noted, % is set by controls: 0 for no effect and ±100 for the full control effect.

SMILES	PI5P4Ka inh	PLK1 PBD inh	WRN helicase inh	USP1-UAF1 inh	USP2a inh
COc1ccccc1C(=O)Nc1ccc(-c2cc(C(F)(F)F)nn2-c2ccccc2)cc1	x	x	x	-30%	x
NS(=O)(=O)c1ccc(NC(=S)N2CCN(C(=O)C3CCCO3)CC2)cc1 (centres undefined)	-5	11µM*	6%	-16%	-1%
O=C(O)c1cc(-c2ccc(/C=N/Nc3ccc(Cl)cc3)o2)ccc1Cl	x	30µM*	-9%[11.6 µM]	-27%	2%
COC(=O)c1ccc(NC(=O)CC2C(=O)N(c3cccc(OC)c3)C(=O)N2Cc2cccc(OC)c2)cc1 (centres undefined)	x	x	x	-24%	x
CCc1ccc(NC(=O)CSc2nc3c(c(=O)[nH]2)CN(Cc2ccc(C)cc2)CC3)cc1	x	x	x	-13%	x
CC(C)C1C(C#N)=C(N)Oc2n[nH]c(-c3ccccc3)c21 (centres undefined)	-16	-1%	0%	-17%	1%
O=C(NC(=S)Nc1ccc(S(=O)(=O)N2CCCCC2)cc1)c1ccc(Cl)cc1	10	-14%	-28%	-10%	-7%
Cc1cccc(-c2cc3nc(C)cc(NCCCn4ccnc4)n3n2)c1	8	24µM*	-10%	-31%	4%
O=C(NCc1ccc(F)cc1)c1cccc2c1C(=O)N(Cc1cccnc1)C2	1	27µM*	2%	-24%	-2%
CS(=O)c1ccccc1-c1nc(-c2cccc(Cl)c2)no1 (centres undefined)	u	27µM*	0%	u	3%
Cc1cc(Br)ccc1N=C1NC(=O)CS1	1	27µM*	10%	-20%	0%
O=C(NCCCCNC(=O)c1cccs1)c1cccs1	7	-6%	-3%	-17%	3%
COC(=O)c1cc(C(C)=O)n2ccccc12	1	30µM*	2%	-25%	3%
Cc1ccc(-c2onc(C)c2C)cc1S(=O)(=O)NCc1cccs1	x	x	x	-18%	x
CCOc1ccccc1CNc1ncnc2onc(-c3ccc(F)cc3)c12	x	x	x	5%	x
CCCCNC(=O)c1sc(=S)n(-c2ccccc2OC)c1N	x	27µM*	3%	-19%	2%
Cc1ccccc1-n1c(N)c(C(=O)Nc2ccc(F)cc2)sc1=S	-1	u	-1%	4%	2%
O=C(N/N=C/c1cnc(N2CCCCC2)s1)c1ccc(Cl)cc1	-24	30µM*	-5%	-24%	-3%
Cc1nn(-c2ccc(F)cc2)c(Cl)c1/C=N/NC(=O)c1cccs1	-6	0%	-13%	-10%	3%
COc1ccccc1-n1c(C)cc(/C=C2/C(=N)N3C(=NC2=O)SN=C3S(C)(=O)=O)c1C	-51*	u	-8%	-16%	-2%
C/C(=N\NC(=O)Cc1csc(N2CCOCC2)n1)c1ccccc1	12	-2%	1%	-9%	2%
CCOC(=O)CSC1=NC(=O)/C(=C\c2ccc(OC(C)=O)cc2)S1	x	2.1µM*	-28%	6%	2%
S=c1[nH]nc(Nc2ccc(Cl)cc2)s1	-73*	13µM*	-9%	3%	0%
O=C(O)CCCCCCCCCCCc1ccccc1	45	24µM*	-13%	6%	6%
CCC(C)NC(=O)CCn1ccc2cc(S(=O)(=O)N3CCCC3)ccc21 (centres undefined)	-5	27µM*	-2%	-26%	1%
SMILES	PI5P4Ka inh	PLK1 PBD inh	WRN helicase inh	USP1-UAF1 inh	USP2a inh
Cc1ccc(S(=O)(=O)Nc2cccc(-c3ccc(N4CCCCCC4)nn3)c2)c(C)c1	-6	27µM*	-11%	-3%	-2%
CNC(=O)c1cc2cc(OC)ccc2oc1=O	x	-2%	-2%	-8%	2%
CC(=NNC(=O)c1ccc(NS(=O)(=O)c2ccc(Br)cc2)cc1)c1cccnc1	-53*	0%	-26%	-12%	1%
Cc1nc2c(C(=O)NCCC(C)C)c[nH]n2c(=O)c1Cc1ccccc1F	x	21µM*	-9%[57.1 µM]	-7%	-9%
Cn1c(-c2sc3cc(C(F)(F)F)cnc3c2-c2ccccn2)n[nH]c1=S	-18	-6%	-3%	-25%	0%
CN(CC(=O)Nc1ccc(F)cc1)C(=O)COC(=O)c1ccccc1	-4	2%	-3%	0%	1%
COc1cc(/C=C/C=C2/CC/C(=C/C=C/c3ccc(O)c(OC)c3)C2=O)ccc1O	-93*	7%	40µM*	-18%	x
CCCN(C(=O)/C=C/c1nc2ccccc2s1)C1CCS(=O)(=O)C1 (centres undefined)	u	1%	-12%	-15%	2%
COc1ccc(NC(=O)c2c[nH]n3c(=O)cc(C4CCN(C(=O)OC(C)(C)C)CC4)nc23)cc1Cl	2	24µM*	-5%	u	0%
O=C(NCc1cccnc1)c1cccn1-c1ncc(C(F)(F)F)cc1Cl	-2	30µM*	4%	-18%	3%
Cc1ccc(Nc2nc(-c3c(C)nc4ccccn34)cs2)cc1	-3	-2%	1%	-12%	-11%
CC(C)c1c(C(=O)N/N=C/c2ccc(OCc3ccc(F)cc3)cc2)nnn1-c1nonc1N	2	21µM*	-4%	-16%	0%
CC(=O)Oc1cc(C(=O)OCC(=O)NC23CC4CC(CC(C4)C2)C3)cc(OC(C)=O)c1OC(C)=O	u	-11%	14µM*	-11%	x
CN(C)S(=O)(=O)c1ccc(-c2csc(N/N=C/c3ccc(O)cc3)n2)cc1	-63*	-6%	-12%	-16%	-1%
Cc1ccc(-c2nc(CS(=O)CC(=O)NC3CCCCC3)c(C)o2)cc1 (centres undefined)	-1	-16%	4%	-19%	0%
COc1ccccc1C(=O)Nc1ccccc1C(=O)OCc1cc(=O)n2ccsc2n1	x	x	x	-5%	x
CCS(=O)(=O)N1CCc2cc(C(=O)NC(C)c3ccccc3)ccc21 (centres undefined)	x	x	x	-27%	x
Cc1cccc2c(N=Nc3ccc(S(=O)(=O)Nc4ccc(Cl)cc4)cc3[N+](=O)[O-])c(O)[nH]c12	-74*	1%	-13%	-4%	-2%
O=C(Nc1nnc(Cc2ccc(Cl)cc2)s1)C1CCCO1 (centres undefined)	5	24µM*	-6%	-14%	3%
COc1cc(C(=O)NCC(c2ccco2)S(=O)(=O)c2cccs2)cc(OC)c1OC (centres undefined)	x	x	x	1%	x
Oc1c(Br)cc(Br)cc1/C=N/Nc1ccc(Cl)nn1	0	-9%	18%[57.1 µM]	-6%	1%
COC(=O)c1ccccc1NC(=O)Cn1c(=O)n(CCCC(=O)NCCc2ccc(OC)c(OC)c2)c(=O)c2ccccc21	x	x	x	-2%	x
Cc1ccc2nc(-c3ccccn3)c(Nc3ccccc3C)n2c1	2	-14%	-5%	-15%	-14%
Cc1oc(-c2cccs2)nc1CS(=O)CC(=O)NC1CCCCCC1 (centres undefined)	u	21µM*	2%	-16%	-1%
CCc1cccc(NC(=O)CSc2n[nH]c(-c3ccccc3Cl)n2)c1	x	x	x	-12%	x
O=C(Nc1ccccc1)c1ccc[nH]1	-13	19µM*	3%	-15%	-1%
N#C/C(=C\c1ccc(N2CCOCC2)o1)c1nc2ccccc2[nH]1	-20	66%	50µM*	25µM*	u
COc1ccc(-c2noc(Cn3c(=O)c4ccccc4n(CC(=O)Nc4cccc(OC)c4)c3=O)n2)cc1	x	x	x	-1%	x
Cc1noc(C)c1CSc1nc2ccccc2nc1NS(=O)(=O)c1ccc(Cl)cc1	-12	6µM*	-24%	-3%	-8%
